Data on 15 targets can be found in the supplement of paper PMC10849652.

What all share (assay): log2 fold change, soluble protein after heating vs DMSO (PISA); higher = thermal stabilisation; K562 cells, 10 uM, 30 min; active = over 0.2 and 3.5 SD of the protein, either way, in both replicates (recomputed)
Compound in experiment [1]: CS(=O)(=O)c1ccc(-c2cnc(N)c(C(=O)Nc3ccccc3)n2)cc1
The gist of the method:
(§1)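 For each measurement, 10 μM compound was applied for 30 min to K562 cells at 2×10^6 cells/mL. Aliquots were heated for 3 min across 48°C-58°C, pooled, and extracted in PBS with 0.5% NP-40 at 4°C; the supernatant after 21,000xg for 90 min was soluble protein. This was quantified by TMTpro 16plex LC-MS/MS with channel sums equalised, and thermal stability was reported relative to control samples from duplicates, on a log2 fold-change scale.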

Compound in the next experiment: C[C@@H](Oc1cc(-c2cnn(C3CCNCC3)c2)cnc1N)c1c(Cl)ccc(F)c1Cl [crizotinib]
The gist of the method: as §1

Compound in experiment [2]: C[C@@H]1COCCN1C2=NC(=NC(=C2)C3(CC3)S(=O)(=O)C)C4=C5C=CNC5=CC=C4
An outline of the steps: as §1

Compound in experiment [3]: C[C@H](C1=CC=C(C=C1)C(=O)NC2=C3C=CNC3=NC=C2)N
An outline of the steps: as §1

Compound in a further experiment: C[C@H](Nc1ncnc2nc[nH]c12)c1cc2cccc(Cl)c2c(=O)n1-c1ccccc1 [duvelisib]
An outline of the steps:
as §1

Compound in another experiment: Cc1cc(Nc2cc(CN3CCOCC3)c3nc(C)c(Cc4ccc(Cl)cc4F)n3n2)n[nH]1 [gandotinib]
The gist of the method:
as §1

Compound in a further experiment: Cc1cc(Nc2cc(N3CCN(C)CC3)nc(Sc3ccc(NC(=O)C4CC4)cc3)n2)n[nH]1 [tozasertib]
An outline of the steps: as §1

Compound in experiment [4]: Cc1cc(SCc2sc(-c3ccc(C(F)(F)F)cc3)nc2C)ccc1OCC(=O)O
The gist of the method: as §1

Compound in the next experiment: Cc1ccc(-n2nc(C(C)(C)C)cc2NC(=O)Nc2ccc(OCCN3CCOCC3)c3ccccc23)cc1 [doramapimod]
The gist of the method: as §1

Compound in the next experiment: Cc1ccc(C(=O)N(CCCN)[C@@H](c2nc3cc(Cl)ccc3c(=O)n2Cc2ccccc2)C(C)C)cc1 [ispinesib]
The gist of the method:
as §1

Targets with a hit are over-represented here; the source holds about 7,900 in all. About 0.6% of all pairs of compound and target were hits. A number with no mark means an inactive call.

UniProt O95870, sequence (O95870 whole entry, looked up): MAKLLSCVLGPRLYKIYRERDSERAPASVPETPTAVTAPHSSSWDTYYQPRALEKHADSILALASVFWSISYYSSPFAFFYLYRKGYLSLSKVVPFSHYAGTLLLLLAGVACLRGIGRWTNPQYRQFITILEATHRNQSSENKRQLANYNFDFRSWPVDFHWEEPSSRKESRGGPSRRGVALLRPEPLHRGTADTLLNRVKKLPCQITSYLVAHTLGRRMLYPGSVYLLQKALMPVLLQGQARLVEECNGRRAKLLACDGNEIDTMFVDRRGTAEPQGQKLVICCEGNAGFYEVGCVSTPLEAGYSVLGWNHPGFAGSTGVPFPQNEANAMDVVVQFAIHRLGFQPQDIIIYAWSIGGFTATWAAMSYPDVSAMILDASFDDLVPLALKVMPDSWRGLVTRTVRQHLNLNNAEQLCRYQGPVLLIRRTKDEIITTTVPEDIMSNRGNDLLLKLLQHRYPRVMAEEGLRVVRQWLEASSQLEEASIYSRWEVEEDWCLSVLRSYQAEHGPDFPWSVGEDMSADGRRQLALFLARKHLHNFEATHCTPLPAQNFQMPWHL
UniProt Q9P287, sequence (Q9P287 whole entry, looked up): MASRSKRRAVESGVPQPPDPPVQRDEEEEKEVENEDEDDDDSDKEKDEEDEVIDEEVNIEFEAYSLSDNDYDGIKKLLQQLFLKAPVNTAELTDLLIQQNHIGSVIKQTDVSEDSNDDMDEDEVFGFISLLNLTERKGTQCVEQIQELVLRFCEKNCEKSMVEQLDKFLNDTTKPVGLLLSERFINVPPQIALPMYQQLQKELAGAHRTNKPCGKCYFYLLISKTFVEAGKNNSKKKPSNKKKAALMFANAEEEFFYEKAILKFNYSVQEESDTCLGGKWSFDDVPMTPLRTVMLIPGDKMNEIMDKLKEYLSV
UniProt P35670, sequence (P35670 whole entry, looked up): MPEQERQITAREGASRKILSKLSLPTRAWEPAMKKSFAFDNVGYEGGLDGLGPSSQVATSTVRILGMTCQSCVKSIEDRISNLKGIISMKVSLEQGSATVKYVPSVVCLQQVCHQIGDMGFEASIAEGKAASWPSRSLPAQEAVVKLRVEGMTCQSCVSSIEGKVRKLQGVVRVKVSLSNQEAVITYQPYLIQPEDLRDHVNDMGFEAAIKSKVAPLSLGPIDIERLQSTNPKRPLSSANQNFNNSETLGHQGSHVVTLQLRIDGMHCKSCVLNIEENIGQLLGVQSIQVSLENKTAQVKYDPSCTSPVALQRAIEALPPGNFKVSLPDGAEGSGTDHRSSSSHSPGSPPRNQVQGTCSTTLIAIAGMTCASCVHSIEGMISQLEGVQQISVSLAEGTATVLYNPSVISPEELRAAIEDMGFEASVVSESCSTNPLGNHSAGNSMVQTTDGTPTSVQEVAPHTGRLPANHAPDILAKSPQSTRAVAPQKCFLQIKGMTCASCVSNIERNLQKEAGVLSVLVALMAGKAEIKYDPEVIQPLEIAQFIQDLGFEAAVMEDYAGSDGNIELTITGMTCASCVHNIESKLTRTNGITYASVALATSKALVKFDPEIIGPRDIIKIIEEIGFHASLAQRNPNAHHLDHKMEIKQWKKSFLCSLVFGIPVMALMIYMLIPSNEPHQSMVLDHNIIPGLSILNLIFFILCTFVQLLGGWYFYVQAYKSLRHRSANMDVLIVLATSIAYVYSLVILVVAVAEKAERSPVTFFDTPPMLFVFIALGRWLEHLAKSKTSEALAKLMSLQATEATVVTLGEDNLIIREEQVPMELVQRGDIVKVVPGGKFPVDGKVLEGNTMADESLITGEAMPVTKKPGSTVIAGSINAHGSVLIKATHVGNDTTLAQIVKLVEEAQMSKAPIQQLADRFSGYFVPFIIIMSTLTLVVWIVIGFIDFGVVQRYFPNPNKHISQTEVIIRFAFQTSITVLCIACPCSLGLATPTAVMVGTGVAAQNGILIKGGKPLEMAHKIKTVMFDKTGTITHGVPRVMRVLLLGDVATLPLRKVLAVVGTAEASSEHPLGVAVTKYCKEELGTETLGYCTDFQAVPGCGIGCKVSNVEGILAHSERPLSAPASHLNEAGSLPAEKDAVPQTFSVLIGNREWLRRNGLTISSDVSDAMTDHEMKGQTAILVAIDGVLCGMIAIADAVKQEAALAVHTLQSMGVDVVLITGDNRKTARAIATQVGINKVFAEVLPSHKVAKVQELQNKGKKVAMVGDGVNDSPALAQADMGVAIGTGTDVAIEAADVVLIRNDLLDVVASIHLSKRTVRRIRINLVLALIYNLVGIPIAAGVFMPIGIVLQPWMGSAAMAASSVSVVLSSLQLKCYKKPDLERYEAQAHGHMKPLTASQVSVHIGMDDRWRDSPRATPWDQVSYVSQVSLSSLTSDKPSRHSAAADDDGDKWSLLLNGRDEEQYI
UniProt O95433, sequence (O95433 whole entry, looked up): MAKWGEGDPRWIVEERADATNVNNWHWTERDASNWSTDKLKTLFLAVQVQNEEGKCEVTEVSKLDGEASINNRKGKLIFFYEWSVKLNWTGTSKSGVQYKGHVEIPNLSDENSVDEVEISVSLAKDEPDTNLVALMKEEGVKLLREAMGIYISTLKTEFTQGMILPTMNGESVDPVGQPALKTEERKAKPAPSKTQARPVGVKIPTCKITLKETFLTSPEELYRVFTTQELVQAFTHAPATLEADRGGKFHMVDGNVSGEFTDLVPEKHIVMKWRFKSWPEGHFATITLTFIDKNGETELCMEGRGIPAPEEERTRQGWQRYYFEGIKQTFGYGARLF
UniProt P11310, sequence (P11310 whole entry, looked up): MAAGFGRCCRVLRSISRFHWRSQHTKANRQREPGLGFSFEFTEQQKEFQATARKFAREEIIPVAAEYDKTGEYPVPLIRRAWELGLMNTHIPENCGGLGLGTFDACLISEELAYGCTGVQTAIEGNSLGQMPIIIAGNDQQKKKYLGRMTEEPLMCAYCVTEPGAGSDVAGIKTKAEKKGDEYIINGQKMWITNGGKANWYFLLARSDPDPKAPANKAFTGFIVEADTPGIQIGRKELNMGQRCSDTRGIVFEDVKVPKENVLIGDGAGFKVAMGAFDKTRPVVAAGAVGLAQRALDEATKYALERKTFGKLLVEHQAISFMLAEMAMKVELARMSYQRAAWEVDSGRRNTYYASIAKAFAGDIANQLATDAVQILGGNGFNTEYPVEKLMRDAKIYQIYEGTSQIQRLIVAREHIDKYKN
UniProt Q9BTT0, sequence (Q9BTT0 whole entry, looked up): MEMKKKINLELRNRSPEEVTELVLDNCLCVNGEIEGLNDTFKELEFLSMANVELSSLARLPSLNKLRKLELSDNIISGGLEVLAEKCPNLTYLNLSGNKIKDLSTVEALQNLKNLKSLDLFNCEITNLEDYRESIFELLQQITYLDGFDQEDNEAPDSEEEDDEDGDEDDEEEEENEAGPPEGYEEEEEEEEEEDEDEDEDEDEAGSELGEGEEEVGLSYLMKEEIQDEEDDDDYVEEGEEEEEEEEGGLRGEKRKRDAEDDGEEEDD
UniProt Q9UKG1, sequence (Q9UKG1 whole entry, looked up): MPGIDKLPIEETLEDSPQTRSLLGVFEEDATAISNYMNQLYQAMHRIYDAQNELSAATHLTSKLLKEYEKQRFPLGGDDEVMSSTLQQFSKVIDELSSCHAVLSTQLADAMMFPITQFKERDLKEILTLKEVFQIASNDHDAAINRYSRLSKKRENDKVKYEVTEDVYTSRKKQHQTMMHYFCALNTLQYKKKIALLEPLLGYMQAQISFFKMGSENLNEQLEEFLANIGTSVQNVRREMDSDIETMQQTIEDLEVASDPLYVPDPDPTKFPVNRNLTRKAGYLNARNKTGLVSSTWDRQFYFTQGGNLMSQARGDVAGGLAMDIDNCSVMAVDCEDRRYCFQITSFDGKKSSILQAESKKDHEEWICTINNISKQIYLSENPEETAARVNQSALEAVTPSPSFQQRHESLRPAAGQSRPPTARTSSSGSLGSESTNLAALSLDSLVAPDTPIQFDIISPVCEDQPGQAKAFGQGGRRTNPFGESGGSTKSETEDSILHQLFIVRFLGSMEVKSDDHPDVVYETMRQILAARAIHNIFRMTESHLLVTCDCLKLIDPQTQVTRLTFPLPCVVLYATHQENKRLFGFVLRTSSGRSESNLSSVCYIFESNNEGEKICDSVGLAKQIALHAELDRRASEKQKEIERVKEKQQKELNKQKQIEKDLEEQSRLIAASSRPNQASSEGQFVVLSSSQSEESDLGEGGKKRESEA
UniProt Q13444, sequence (Q13444 whole entry, looked up): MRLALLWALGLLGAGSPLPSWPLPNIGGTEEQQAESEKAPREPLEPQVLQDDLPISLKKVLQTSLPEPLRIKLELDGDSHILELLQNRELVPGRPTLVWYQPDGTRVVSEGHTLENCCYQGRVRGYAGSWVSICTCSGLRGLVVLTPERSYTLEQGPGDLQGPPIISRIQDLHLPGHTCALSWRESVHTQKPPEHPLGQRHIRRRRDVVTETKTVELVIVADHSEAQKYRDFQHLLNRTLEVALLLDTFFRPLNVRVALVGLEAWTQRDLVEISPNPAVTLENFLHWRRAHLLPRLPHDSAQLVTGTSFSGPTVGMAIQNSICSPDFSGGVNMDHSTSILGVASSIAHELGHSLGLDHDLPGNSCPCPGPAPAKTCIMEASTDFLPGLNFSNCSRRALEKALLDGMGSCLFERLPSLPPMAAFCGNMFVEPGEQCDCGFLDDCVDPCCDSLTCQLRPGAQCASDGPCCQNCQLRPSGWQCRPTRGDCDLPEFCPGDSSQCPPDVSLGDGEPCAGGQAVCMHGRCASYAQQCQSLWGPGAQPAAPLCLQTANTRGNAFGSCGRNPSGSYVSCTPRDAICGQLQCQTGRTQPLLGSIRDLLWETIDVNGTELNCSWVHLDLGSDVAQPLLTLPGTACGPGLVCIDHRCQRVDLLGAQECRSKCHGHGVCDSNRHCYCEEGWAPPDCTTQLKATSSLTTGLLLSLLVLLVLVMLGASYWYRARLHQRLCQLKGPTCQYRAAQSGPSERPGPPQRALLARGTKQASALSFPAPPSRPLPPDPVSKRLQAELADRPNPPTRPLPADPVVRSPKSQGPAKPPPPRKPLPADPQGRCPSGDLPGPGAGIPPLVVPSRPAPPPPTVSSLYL

For AGO1 (UniProt Q9UL18), the log2 fold change in experiment [1] is -0.071; with crizotinib, -0.064; in [2], -0.007; in experiment [3], 0.006; in the experiment with duvelisib it was -0.116; with gandotinib, 0.094. Besides, the log2 fold change in the experiment with tozasertib is -0.153; in experiment [4] it was 0.002; with doramapimod, -0.066; in the experiment with ispinesib, 0.125.
Take ARHGAP1 (UniProt Q07960): the log2 fold change in experiment [1] was 0.011; with crizotinib it was 0.154; in experiment [2] it was 0.038; in [3], -0.003; in the experiment with duvelisib, 0.057; with gandotinib it was 0.011. The log2 fold change was 0.046 with tozasertib, 0 in experiment [4], -0.039 with doramapimod and 0.235 (active) with ispinesib.
As for ARAF (UniProt P10398), the log2 fold change is 0.012 in experiment [1]; -0.093 with crizotinib; 0.059 in [2]; 0.112 in experiment [3]; -0.009 with duvelisib; 0.039 in the experiment with gandotinib. Besides, the log2 fold change was -0.074 in the experiment with tozasertib, 0.081 in experiment [4], -0.035 with doramapimod and -0.051 with ispinesib.
Take ATP7B (UniProt P35670): the log2 fold change in experiment [1] is -0.009; with crizotinib, -0.005; in [2] it was 0.03; in [3], 0.065; with duvelisib, 0.092; in the experiment with gandotinib it was -0.141. Moreover, the log2 fold change with tozasertib was 0.033; in [4] it was -0.014; in the experiment with doramapimod, 0.137; with ispinesib, -0.015.
Turning to ADAM15 (UniProt Q13444), the log2 fold change in experiment [1] was 0; in the experiment with crizotinib, 0.097; in experiment [2] it was 0.015; in experiment [3], -0.047; in the experiment with duvelisib, 0.119; in the experiment with gandotinib, -0.047. In addition, the log2 fold change with tozasertib is -0.067; in experiment [4], -0.047; with doramapimod, 0.033; in the experiment with ispinesib it was -0.119.
As to ATP13A2 (UniProt Q9NQ11), the log2 fold change was -0.012 in experiment [1]; -0.214 in the experiment with crizotinib; 0.031 in experiment [2]; 0.008 in [3]; 0.105 with duvelisib; 0.01 with gandotinib. The log2 fold change with tozasertib was -0.006; in experiment [4], 0.018; with doramapimod, 0.025; in the experiment with ispinesib, -0.363 (active).
For ACADM isoform 2 (UniProt P11310), the log2 fold change was 0.075 in experiment [1]; 0.022 with crizotinib; 0.018 in [2]; -0.073 in experiment [3]; 0.018 in the experiment with duvelisib; 0.049 with gandotinib. The log2 fold change in the experiment with tozasertib was -0.022; in experiment [4], -0.01; with doramapimod, -0.059; with ispinesib, 0.052.
Consider BCCIP isoform 2 (UniProt Q9P287), for which the log2 fold change in experiment [1] was -0.006; in the experiment with crizotinib, -0.012; in experiment [2] it was 0; in experiment [3], 0.062; with duvelisib, 0.067; in the experiment with gandotinib it was -0.047. The log2 fold change in the experiment with tozasertib is 0; in [4], 0.011; with doramapimod, -0.008; with ispinesib it was 0.059.
As for ANP32E (UniProt Q9BTT0), the log2 fold change in experiment [1] is -0.021; with crizotinib it was 0.055; in [2] it was 0.12; in [3], -0.16; with duvelisib, 0.036; with gandotinib, -0.082. For the same target, the log2 fold change was 0.096 with tozasertib, 0.026 in [4], -0.014 with doramapimod and 0.002 with ispinesib.
On to APPL1 (UniProt Q9UKG1), for which the log2 fold change in experiment [1] is -0.019; in the experiment with crizotinib, -0.015; in [2], -0.078; in [3], 0.034; with duvelisib, 0.077; with gandotinib, 0.123. In addition, the log2 fold change with tozasertib was -0.028; in experiment [4] it was -0.003; with doramapimod, 0.032; with ispinesib, -0.098.
Regarding AHSA1 (UniProt O95433), the log2 fold change in experiment [1] is 0.035; in the experiment with crizotinib, 0.034; in experiment [2] it was 0.058; in [3], -0.026; in the experiment with duvelisib it was 0.027; with gandotinib it was -0.077. Moreover, the log2 fold change with tozasertib is 0.015; in [4] it was 0.023; in the experiment with doramapimod, -0.029; with ispinesib, -0.003.
For AP2A2 isoform 2 (UniProt O94973), the log2 fold change in experiment [1] was 0.022; with crizotinib, -0.076; in experiment [2], -0.033; in [3], -0.186; with duvelisib, 0.009; with gandotinib it was -0.057. Further, the log2 fold change with tozasertib was -0.091; in experiment [4] it was -0.021; in the experiment with doramapimod, 0.03; with ispinesib it was 0.024.
Regarding AKAP8 (UniProt O43823), the log2 fold change is 0.047 in experiment [1]; -0.104 with crizotinib; 0.077 in experiment [2]; 0.062 in experiment [3]; 0.032 in the experiment with duvelisib; -0.036 with gandotinib. In addition, the log2 fold change with tozasertib was 0.005; in experiment [4], 0.061; with doramapimod, 0.033; in the experiment with ispinesib it was -0.103.
As for ALKBH4 (UniProt Q9NXW9), the log2 fold change was 0.082 in experiment [1]; -0.033 with crizotinib; 0.172 in experiment [2]; 0.029 in [3]; -0.068 with duvelisib; -0.084 in the experiment with gandotinib. Moreover, the log2 fold change in the experiment with tozasertib is 0.024; in [4] it was 0.12; with doramapimod, 0.037; with ispinesib, -0.109.
On to ABHD16A (UniProt O95870), for which the log2 fold change in [1] was -0.012; in the experiment with crizotinib it was 0.277; in [2], 0.029; in experiment [3] it was 0.033; with duvelisib, 0.014; with gandotinib it was 0.158. Moreover, the log2 fold change is -0.009 with tozasertib, 0.012 in experiment [4], 0.136 with doramapimod and 0.125 with ispinesib.
